Gli-Sufu antag = Gli-Sufu pathway antagonists, primary screen, luciferase luminescence, Sufu-KO-LIGHT cells, uHTS; Sufu-KO-LIGHT fibroblasts, Gli luciferase reporter luminescence; inhibition, % at 5 µM; actives 0.74% (n = 340,000); AID 588413, 2011;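 active = inhibition above about 55%, limit read from the data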;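 also: 0% = DMSO-treated cells and 100% = wells with medium but no cells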
Beta apoptosis = inhibitors of cytokine-induced beta cell apoptosis, primary screen, luminescence; INS-1E cytokine-induced death, ATP luminescence, 48 h; percent of positive-control rescue, neutral wells zero; protection from apoptosis, % (test concentration not listed); actives 0.8% (n = 300,000); AID 435005, 2010;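 active = Every replicate reaches about 75%, or at least half do and their mean reaches it too, limit read from the data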;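 also: 0% = cytokine-treated negative control wells and 100% = positive control rescue; higher means more ATP so stronger rescue from cytokine killing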
CSC inhib = cancer stem cell viability inhibitors, primary screen, luminescence | cancer stem cell-like cells viability | inhibition, % at 7.5 µM | actives 1.1% (n = 300,000); in the data active = inhibition above about 75%; tested in HMLE shEcad cells
Mdm2 MdmX PPI = inhibitors of human Mdm2-MdmX association, primary screen, cell-based, luminescence, split luciferase, SaOS-2, uHTS; AID 485346, 2010; SaOS-2 split-luciferase Mdm2/MdmX complementation; inhibition, % at 8 µM; Protein Mdm4 (Homo sapiens) + E3 ubiquitin-protein ligase Mdm2 (Homo sapiens), …; actives 3% (n = 330,000);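 active = inhibition of at least 50% at 8 µM in the primary screen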
Target sequence (O15151 whole entry, looked up): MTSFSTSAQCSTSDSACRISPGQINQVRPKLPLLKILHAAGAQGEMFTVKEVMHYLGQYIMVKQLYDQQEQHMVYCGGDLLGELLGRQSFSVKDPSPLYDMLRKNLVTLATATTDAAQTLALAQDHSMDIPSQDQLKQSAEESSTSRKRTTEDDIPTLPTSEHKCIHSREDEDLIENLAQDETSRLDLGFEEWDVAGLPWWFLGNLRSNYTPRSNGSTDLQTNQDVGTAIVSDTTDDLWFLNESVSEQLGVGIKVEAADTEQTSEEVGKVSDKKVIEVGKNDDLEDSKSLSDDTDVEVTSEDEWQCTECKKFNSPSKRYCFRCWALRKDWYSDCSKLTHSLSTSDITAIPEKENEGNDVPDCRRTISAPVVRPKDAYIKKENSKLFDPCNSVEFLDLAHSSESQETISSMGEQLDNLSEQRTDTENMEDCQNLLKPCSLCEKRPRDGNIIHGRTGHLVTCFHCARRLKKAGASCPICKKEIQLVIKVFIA
Target sequence (Q00987 whole entry, looked up): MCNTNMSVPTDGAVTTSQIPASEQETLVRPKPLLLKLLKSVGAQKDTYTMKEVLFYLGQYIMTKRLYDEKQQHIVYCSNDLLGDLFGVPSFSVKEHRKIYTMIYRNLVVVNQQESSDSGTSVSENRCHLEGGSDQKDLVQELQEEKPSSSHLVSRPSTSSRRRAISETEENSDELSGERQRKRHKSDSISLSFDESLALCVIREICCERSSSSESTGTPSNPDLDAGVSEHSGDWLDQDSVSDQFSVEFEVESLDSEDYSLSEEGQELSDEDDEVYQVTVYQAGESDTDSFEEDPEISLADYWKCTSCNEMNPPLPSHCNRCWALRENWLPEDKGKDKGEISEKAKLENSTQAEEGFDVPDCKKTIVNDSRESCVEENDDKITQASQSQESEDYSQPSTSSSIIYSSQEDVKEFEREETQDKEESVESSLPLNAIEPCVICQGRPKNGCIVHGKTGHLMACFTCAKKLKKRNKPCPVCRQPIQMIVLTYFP
MPTP block = mitochondrial permeability transition pore inhibitors, primary screen, biochemical, isolated mouse mitochondria, absorbance. Ca2+ swelling absorbance, 30 min. inhibition, % at 10 µM. AID 602449, 2012. actives 1.4% (n = 360,000);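 active = inhibition of 50% or more, scaled per plate between neutral and stimulator controls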;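 also: 0% = DMSO wells given calcium and 100% = 1 mM EGTA wells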
NR3A LBD binder = binders of NR3A ligand-binding domain, primary screen, biophysical, differential scanning fluorimetry, uHTS. Glutamate receptor ionotropic, NMDA 3A (GRIN3A) ligand-binding domain. NR3A LBD differential scanning fluorimetry, Tm shift; 0% = protein alone, 100% = glycine-bound protein. Tm shift relative to glycine control, % at 25 µM. actives 2.5% (n = 340,000). AID 1259313, 2017;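 active = melting temperature shift of at least 10% of the positive control shift, at one fixed dose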
Mdm2 MdmX conf = Mdm2-MdmX complex disruptors, retested hits, confirmation, luminescence, single concentration; shares compounds with Mdm2 MdmX PPI; Mdm2-MdmX binding, luminescent assay; inhibition, % at 8 µM; actives 55% (n = 10,000); AID 489028, 2010; in the data active = inhibition above about 40%
Full FLuc ctr = full-length luciferase signal inhibition, confirmation, counter-screen for Mdm2/MdmX interaction inhibitor project, cell-based, single concentration, SaOS-2. SaOS-2 full-length luciferase counterscreen, luminescence. actives 77% (n = 6,200). shares compounds with Mdm2 MdmX PPI. inhibition, % at 8 µM;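 active = mean inhibition at 8 µM reaching about 37%, which flags the compound as non-specific, limit read from the data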;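 also: p53-null SaOS-2 cells with luciferase driven by a doxycycline-inducible promoter; compound on cells about two nights before reading with doxycycline added after day one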
Gli-Sufu confirm = Gli-SUFU pathway antagonists, confirmation, single concentration, luciferase luminescence, Sufu-KO-LIGHT cells; AID 602428, 2012; Gli luciferase reporter; inhibition, % at 5 µM; shares compounds with Gli-Sufu antag; actives 40% (n = 2,500);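 active = mean inhibition at 5 µM reaching about 45%, limit read from the data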;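 also: plate controls were DMSO-treated cells for no effect and wells lacking cells for full effect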
Gli cytotox = cytotoxicity in Sufu-KO-LIGHT cells, confirmation, cytotoxicity control for Gli-SUFU antagonist project, cell-based, ATP luminescence, single concentration. actives 32% (n = 2,500). shares compounds with Gli-Sufu antag. cytotoxicity, % at 5 µM;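 active = mean cytotoxicity at 5 µM above about 25%, limit read from the data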;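 also: cells exposed to compound overnight for roughly 16 to 18 hours; plate controls were DMSO wells with cells for no effect and medium without cells for full effect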
Wnt3a counter = Wnt3a reporter signal inhibition, confirmation, counter-screen for Gli-SUFU antagonist project, Wnt-LIGHT cells, luminescence, single concentration; actives 20% (n = 2,500); shares compounds with Gli-Sufu antag; inhibition, % at 6.25 µM; AID 651995, 2013; Wnt3a-driven luciferase reporter;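 active = mean inhibition above about 25%, limit read from the data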
Active calls of the source: *; · = not tested or not shown. In the library only some 6.6% were active in any assay of this set; here they are far more common.

SMILES	Gli-Sufu antag	Beta apoptosis	CSC inhib	Mdm2 MdmX PPI	MPTP block	NR3A LBD binder	Mdm2 MdmX conf	Gli-Sufu confirm	Gli cytotox	Wnt3a counter	others
Cc1coc2c(C)c3oc(=O)c(CCC(=O)NCc4ccccn4)c(C)c3cc12	0.3	-3.5	-5.4	-13.8	0.1	-3.7	·	·	·	·
N=c1c2c(n(Cc3cccc(Cl)c3)c3c1CCC3)CCCC2	81.2*	94.2*	8.7	58.0*	3.0	3.0	41.6*	83.5*	35.0*	35.9*	Full FLuc ctr=64.1*
Cc1nc2nc(-c3cccs3)cn2nc1C	52.7	-1.0	-11.6	-54.4	-0.9	-3.6	·	-64.1	11.9	-26.6
Cc1cc(-c2cccnc2)c(C#N)c(SCc2cccc(F)c2)n1	55.0	11.1	-6.2	16.9	-0.3	3.8	·	31.2	22.1	1.6
CCCOc1ccc(/C=C2\SC(=S)N(CC3CCCO3)C2=O)cc1 (centres undefined)	-2.7	-1.1	19.2	-19.3	1.4	5.2	·	·	·	·
CC(Oc1ccccc1)C(=O)Nc1ccc(C(N)=O)cc1 (centres undefined)	52.4	0.1	·	-26.3	-0.4	-2.6	·	19.0	4.0	-9.8
FC(F)(F)c1nc(-c2cccs2)ncc1-c1nnnn1-c1ccc(Cl)cc1	58.0*	45.4	26.1	69.4*	24.5	1.7	35.6	57.9*	38.8*	1.3
CC1=C(C(=O)Nc2ccccc2)C(c2ccco2)C(C#N)=C(SCC(=O)Nc2cccc(C)c2C)N1 (centres undefined)	2.0	53.1	4.9	69.2*	3.0	-0.6	42.4*	·	·	·	Full FLuc ctr=79.3*
COc1ccc2c(c1)N(C)/C(=C/c1cccc[n+]1C)S2	79.5*	104.8*	37.1	71.8*	0.8	2.5	35.2	84.4*	35.9*	29.4*	Full FLuc ctr=64.1*
O=C(OCc1nnn(Cc2ccccc2)c1-c1c(COC(=O)c2ccccc2)nnn1Cc1ccccc1)c1ccccc1	0.6	1.0	1.9	-10.2	-1.1	0.8	·	·	·	·
Cc1ccc(C(=O)N/C(=C/c2ccc(-c3ccc([N+](=O)[O-])cc3)o2)C(=O)NCCCN(C)C)cc1	3.2	·	9.7	63.6*	-3.6	-2.4	25.6	·	·	·
Cc1cc(C)nc(SCC(=O)Nc2ncc(Cc3cccc(Cl)c3Cl)s2)n1	2.3	4.9	-10.2	42.8	4.4	-6.5	·	·	·	·
Cc1cc(N2CCN(C)CC2)nc2ccc(NC(=S)N3CCN(c4cccc(Cl)c4)CC3)cc12	7.6	41.7	33.9	32.7	2.1	0.9	·	·	·	·
CCc1c(C)sc(NC(=O)CSc2nc3c(c(C(F)(F)F)n2)CCc2ccccc2-3)c1C#N	7.8	9.9	8.1	74.9*	3.1	-1.4	16.6	·	·	·
Cc1c(C(=O)N/N=C/c2c(O)ccc3ccccc23)nnn1-c1nonc1N	46.8	85.7*	·	67.2*	0.0	4.1	81.2*	·	·	·	Full FLuc ctr=52.2*
Cc1cccc(C(=O)NNC(=O)c2cc3cc4ccccc4nc3s2)c1	0.2	6.8	-12.7	50.5*	0.4	9.4	7.2	·	·	·
Cc1ccc(O)c(NC2=C(Cl)C(=O)N(Cc3ccccc3)C2=O)c1	24.9	·	·	·	0.8	-6.2	·	·	·	·

Bioassay records deposited in PubChem BioAssay by several laboratories.
